The term AC50 denotes the midpoint of the concentration-response curve, whichever way the signal moves.

The structures appear in SMILES notation. Activity calls are given as the source filed them. The calls were made as follows: active = hit-call score of the fitted dose curve at least 0.9, where 1 is the maximum; inactive = score below 0.9.

This assay is described as follows: ATG_E_Box_CIS: Attagene CIS-FACTORIAL HepG2 Assay for human Enhancer Box (E-box) (AID 2282936). Particulars: HepG2 E-box cis-reporter transcription, actives raise or lower the signal. Here is the method:
ATG_CIS is a cell-based, multiplexed-readout assay that uses HepG2, a human liver cell line, with measurements taken at 24 hours after chemical dosing in a 24-well plate.ATG_E_Box_CIS is one of 52 assay component(s) measured or calculated from the ATG_CIS assay. It is designed to make measurements of mRNA induction, a form of inducible reporter, as detected with fluorescence intensity signals by Reverse transcription polymerase chain reaction (RT-PCR) and Capillary electrophoresis technology.Data from the assay component ATG_E_Box_CIS was analyzed into 1 assay endpoint. This assay endpoint, ATG_E_Box_CIS, was analyzed with bidirectional fitting relative to DMSO as the negative control and baseline of activity. Using a type of inducible reporter, measures of mRNA for gain or loss-of-signal activity can be used to understand the reporter gene at the transcription factor-level as they relate to the gene USF1. Furthermore, this assay endpoint can be referred to as a primary readout, because this assay has produced multiple assay endpoints where this one serves a reporter gene function. To generalize the intended target to other relatable targets, this assay endpoint is annotated to the dna binding intended target family, where the subfamily is basic helix-loop-helix protein.
Human liver HepG2 cells are transiently transfected with multiple reporter transcription units (MRTUs) in 6-well plates using FuGene 6 reagent (Roche; 3 ml FuGene/1 mg DNA). The MRTU constructs are regulated by a cis-regulating element (promoter). […] A major difference between the CIS and TRANS system is that in CIS activities of endogenous TFs are measured, whereas the TRANS assay evaluates changes in activities of exogenous, chimeric NR-Gal4 proteins. […] At the end of 24 hour incubation, total RNA was isolated using TriZol reagent (Invitrogen). The isolated RNA is then reverse-transcribed using oligo(dT) primer and Mo-MLV reverse transcriptase (Invitrogen) with DNAse I (Ambion) treatment for 30 min. The one-tenth of the produced cDNA was amplified by PCR using Taq DNA polymerase (Invitrogen) and two reporter sequence-specific primers. The PCR products were fluorescently labeled by primer extension with 6-arboxyfluorescein (6-FAM) 5'-labeled reporter sequence-specific primer (2 min at 95 C, 20 s at 68 C and 10 min at 72 C) and these products were digested with 5U of HpaI (New England Biolabs) for 2h at 37 C. The fragments were purified using Qiaquick PCR columns (Qiagen), analyzed on an ABI 3130xL genetic analyzer (Applied Biosystems) with peak positions identified by using a set of X-rhodamine (ROX)-labeled MapMarker1000 molecular weight standards (BioVentures). The raw capillary electrophoresis data was processed using Attagraph software (Attagene).
Consider `CC1CCC(=O)C1=O` (stereo not given), for which the result was inactive.

Regarding `C=C[Si](OCCOC)(OCCOC)OCCOC`, the result was inactive.

As to `CCCCCCC=O`, the outcome was inactive. For the compound `CCCC1CCCC(=O)O1` (stereo not given), the outcome was inactive. For `CC(C)(O)Cc1ccccc1`, the outcome was inactive. Consider `CCCCCCCCCC[N+](C)(CCCCCCCCCC)CCC[Si](OC)(OC)OC`, for which the concentration at half-maximal activity (AC50) is 17.8 µM (active). `C=CC(=O)OCCCCCCCCCC`: the result was inactive. `CCCCOCCOCCOC(C)=O`: the outcome was inactive. On to `CCN1CN(CC)CN(CC)C1`, for which the outcome was inactive. Take `CCCSSCCC`: the outcome was inactive. `O=C(Nc1ccccc1)c1cc(Cl)ccc1O`: the outcome was inactive. With `Nc1ncnc2nc[nH]c12`, the result was inactive. For the compound `CCCCCCCCCCCCCC(=O)OC(C)C`, the result was inactive. `CCCCCC1=CCCC1=O`: the outcome was inactive.

Consider `CC(=O)CC(=O)Nc1ccccc1C`, for which the result was inactive. For `CC1=CCC(C(C)C)C=C1` (stereo not given), the outcome was inactive. With `COc1cc(C)ccc1O`, the result was inactive. On the same count and under the same terms, the result for `N#Cc1ccc(C(c2ccc(C#N)cc2)n2cncn2)cc1` reads “inactive”.

With `CCCCCCCCCCCC(C)=O`, the outcome was inactive. Take `c1ccc2sc(SSN3CCOCC3)nc2c1`: the result was inactive.

Consider `Nc1ccc(C(=O)O)cc1`, for which the outcome was inactive. In the case of `CC1=CCC2CC1C2(C)C` (stereo not given), the outcome was inactive. The same measure, in the same setting: to `CC(=O)OCCc1ccccc1` belongs “inactive”; to `CCCCCCOc1ccc(N)cc1`, “inactive”; to `CCC[Si](OC)(OC)OC`, “inactive”. In the case of `CC(C)(c1ccccc1)c1ccc(Nc2ccc(C(C)(C)c3ccccc3)cc2)cc1`, the outcome was inactive. Regarding `C=C(C)C1CC=C(C)C(OC(C)=O)C1` (stereo not given), the outcome was inactive.

On to `COc1ccc(C(=O)/C(Br)=C\C(=O)O)cc1`, for which the result was inactive. Same read-out and setting: to `CC1=CC=C(C(C)C)CC1` belongs “inactive”; to `O=C1c2ccccc2C(=O)c2cc(S(=O)(=O)O)ccc21`, “inactive”; to `CC(=O)OC/C=C(/C)CCC=C(C)C`, “inactive”. Take `C[Si](C)(C)N[Si](C)(C)C`: the result was inactive. Turning to `CN1CCN(C)CC1`, the outcome was inactive. For the compound `CC(C)(CO)COC(=O)C(C)(C)CO`, the outcome was inactive.

With `C=CCCCCCCCCC=O`, the outcome was inactive. With `CCC(C)N` (stereo not given), the outcome was inactive. `O=c1c(O)c(-c2ccc(O)cc2O)oc2cc(O)cc(O)c12`: the outcome was inactive. `CC(C)[N+](C)(CCOC(=O)C1c2ccccc2Oc2ccccc21)C(C)C`: the outcome was inactive. As to `CCCCNS(=O)(=O)c1ccc(C)cc1`, the result was inactive. As to `CCCCOC(=O)CCC(C)=O`, the outcome was inactive.
